From PubChem
This is a sample that favours compounds with a hit; in the whole collection about 4.5% have one here.
Rpn11 inh = Rpn11 (PSMD14) deubiquitinase inhibitors, primary screen, biochemical, fluorescence polarization, uHTS; 26S proteasome non-ATPase regulatory subunit 14 (Homo sapiens), O00487; human 26S proteasome, Ub4-pepOG fluorescence polarization; 20S core pre-blocked with epoxomicin; inhibition, % at 20 µM; 360,000 compounds, 0.59% hits;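 active = inhibition at 20 µM, scaled to each plate's controls, above about 33%, limit read from the data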
dFosB activator = activators of delta FosB homodimer, primary screen, biochemical, fluorescence polarization, TAMRA-CDK5 oligo, single point | Protein FosB (Mus musculus), P13346 | purified delta FosB; percent of positive-control signal above neutral wells | activation, % at 25 µM | 340,000 compounds, 0.99% hits | AID 493131, 2011;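 active = mean activation above about 17%, with every replicate also reaching it, limit read from the data, passing the limit was not always enough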
Target sequence (P13346 whole entry, looked up): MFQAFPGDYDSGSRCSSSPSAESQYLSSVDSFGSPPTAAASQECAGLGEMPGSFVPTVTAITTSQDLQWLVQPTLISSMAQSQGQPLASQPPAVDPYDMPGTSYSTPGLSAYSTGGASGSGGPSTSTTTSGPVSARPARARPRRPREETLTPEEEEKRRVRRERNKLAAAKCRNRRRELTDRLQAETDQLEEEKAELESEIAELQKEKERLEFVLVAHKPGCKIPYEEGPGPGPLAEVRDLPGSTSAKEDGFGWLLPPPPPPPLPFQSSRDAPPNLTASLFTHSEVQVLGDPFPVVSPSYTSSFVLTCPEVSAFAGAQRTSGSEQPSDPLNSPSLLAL
TPT1 inh = Candida albicans TPT1 enzyme inhibitors, primary screen, biochemical, fluorescence polarization | 300,000 compounds, 0.81% hits | recombinant caTPT1, FP RNA substrate dephosphorylation | tRNA 2'-phosphotransferase TPT1 (Candida albicans SC5314) | inhibition, % at 5 µM;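 active = inhibition above the mean of all tested compounds plus 3 SD, set per screening campaign, cut at about 24% in these data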;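 note: plate controls were DMSO alone for no effect and ferristatin control at 100 nM for full effect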
ZTA counter = counter-screen for EBNA-1 inhibitors: inhibitors of Epstein-Barr virus ZTA; ZTA-DNA binding, fluorescence polarization; inhibition, % at 11 µM; 320,000 compounds, 0.15% hits; in the data active = inhibition above about 33%
Target sequence (P03206 whole entry, looked up): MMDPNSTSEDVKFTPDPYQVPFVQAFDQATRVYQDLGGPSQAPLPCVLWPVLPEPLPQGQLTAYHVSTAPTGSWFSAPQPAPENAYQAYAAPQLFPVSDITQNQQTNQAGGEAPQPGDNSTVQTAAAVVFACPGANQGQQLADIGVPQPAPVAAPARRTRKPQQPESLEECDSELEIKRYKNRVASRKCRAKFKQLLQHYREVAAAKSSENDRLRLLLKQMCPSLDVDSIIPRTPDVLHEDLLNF
NR3A LBD binder = binders of NR3A ligand-binding domain, primary screen, biophysical, differential scanning fluorimetry, uHTS; NR3A LBD differential scanning fluorimetry, Tm shift; 0% = protein alone, 100% = glycine-bound protein; Tm shift relative to glycine control, % at 25 µM; 340,000 compounds, 2.5% hits;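 active = melting temperature shift of at least 10% of the positive control shift, at one fixed dose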
EBNA-1 inhibitor = EBNA-1 DNA-binding inhibitors, primary screen, biochemical, fluorescence polarization; inhibition, % at 14.8 µM; 300,000 compounds, 0.34% hits; AID 1950, 2009; in the data active = inhibition above about 28%
TPT1 inh confirm = Candida albicans TPT1 inhibitors, confirmation, biochemical, fluorescence polarization, triplicate; shares compounds with TPT1 inh; recombinant caTPT1, RNase T1 coupled; inhibition, % at 5 µM; 2,400 compounds, 74% hits; AID 2149, 2009;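 active = inhibition above the primary screen limit, the mean inhibition of all tested compounds plus 3 SD, cut at about 25% in these data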
RNase T1 inh = RNase T1 inhibitors, counter-screen for TPT1 inhibitor project, biochemical, fluorescence polarization; shares compounds with TPT1 inh; RNase T1 cleavage, 1536-well; inhibition, % at 5 µM; 2,400 compounds, 83% hits; AID 2153, 2009;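 active = inhibition above the solvent-only control well mean plus 3 SD, limit set per screening run, cut at about 23% in these data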;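 note: plate controls were DMSO wells with enzyme for no effect and wells without RNase T1 for full effect; inhibitors block cleavage so intact labeled substrate keeps polarization high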
Active calls of the source: *; · = no result shown.

SMILES	Rpn11 inh	dFosB activator	TPT1 inh	ZTA counter	NR3A LBD binder	EBNA-1 inhibitor	TPT1 inh confirm	RNase T1 inh
Cn1cccc1/C=C1\SC(=S)N(CC(=O)O)C1=O	·	-3	108*	-2	-2	-1	115*	129*
Cc1ccc(CNC(=O)/C(C#N)=C\c2ccc(N(C)C)cc2)cc1	·	·	58*	-4	·	-6	64*	80*
C=CCNC(=O)c1cc2c(=O)c3ccccc3oc2nc1C	7	-3	48*	-5	0	-8	11	16
CN(C)S(=O)(=O)c1ccc(NC(=O)CN2CCCc3ccccc32)cc1	·	-10	51*	20	0	5	42*	54*
CCN(CCNCC(O)COc1ccccc1C(C)C)c1cccc(C)c1 (stereo not given)	-5	2	1	-23	·	-15	·	·
CN(C)c1ccc(/C=C/c2nc3ccccc3c(=O)n2-c2ccc(C(=O)O)cc2)cc1	·	3	144*	14	3	8	159*	143*
COc1cc(N2CCCC2)c(OC)cc1/C=C(/C#N)c1ccc(Br)cc1	·	-15	104*	-8	-3	0	130*	147*
COc1ccc(CN2CCN(C(=O)CC(C)C)CC2)cc1	2	-4	-1	-5	-1	-2	·	·
Cc1cccc(CN2CCc3c([nH]c4ccccc34)C2)c1	-10	-6	0	-2	4	-3	·	·
COc1cccc(/C=N/NC(=O)c2oc3nc(-c4ccccc4)cc(-c4ccco4)c3c2N)c1	·	-13	82*	7	0	2	86*	97*
N=c1c(S(=O)(=O)c2ccccc2)cc2c(=O)n3ccccc3nc2n1Cc1ccco1	13	-8	26*	-16	-8	3	9	17
CCCCN(CCO)CCCC	-2	2	·	-8	3	·	·	·
CC(=O)Nc1ccc(-c2ccnc3c2CC(C)(C(=O)NCc2cccc(Cl)c2)O3)cc1 (stereo not given)	1	·	·	·	·	·	·	·
CCn1c(/C=C/c2c[nH]c3ccccc23)nc2ccccc2c1=O	-9	-8	5	1	1	-10	·	·
CCc1ccc(C2=NN(CCC(=O)NC(C)CCc3ccccc3)C(=O)CC2)cc1 (stereo not given)	5	-9	0	-9	0	-10	·	·
O=C(COc1ccccc1)NCC(c1ccco1)N1CCN(c2ccccc2)CC1 (stereo not given)	7	-6	-3	3	0	1	·	·
O=C(N/N=C/c1cc(Br)cc(Br)c1O)c1cccc(S(=O)(=O)N2CCOCC2)c1	·	-5	48*	-1	-1	5	55*	54*
NC(=O)c1ccsc1NC(=O)CSc1nc2ccccc2c(=O)n1CCCO	0	-10	-6	-15	0	-8	·	·
Cc1ccc(C(=O)OCC(=O)Nc2ccc(C)c(S(=O)(=O)N3CCCCC3)c2)o1	-2	·	·	·	·	·	·	·
O=C1CC(NS(=O)(=O)c2cc(F)ccc2F)CN1c1cccc(F)c1 (stereo not given)	-4	5	2	6	0	-8	·	·
C/C(=N\NC(=S)Nc1cc(S(=O)(=O)N2CCOCC2)ccc1Cl)c1ccccc1F	9	0	-5	-6	-8	2	·	·
COc1cc(/C=C/c2sc3ccccc3[n+]2CCCS(=O)(=O)[O-])ccc1O	·	241*	86*	8	0	6	97*	101*
COc1ccc(NC2=Nc3cccc4cccc2c34)cc1OC	26	8	33*	12	-16	8	31*	40*
O=C(Nc1ccc(Cl)cc1)Nc1ccc2c(c1)OCO2	2	2	-2	5	2	16	·	·
O=C(COC(=O)C1CCN(S(=O)(=O)c2cccs2)CC1)c1ccc2c(c1)OCCO2	3	-6	-1	1	1	10	·	·
SMILES	Rpn11 inh	dFosB activator	TPT1 inh	ZTA counter	NR3A LBD binder	EBNA-1 inhibitor	TPT1 inh confirm	RNase T1 inh
O=C1Cn2nnc(-c3ccccc3)c2C2c3ccccc3CCN12 (stereo not given)	-2	·	·	·	·	·	·	·
Cc1cccc2cc(CNC3CCCC3)c(Cl)nc12	2	4	-4	0	1	8	·	·
Cc1nn(CCCC(=O)Nc2nccs2)c(C)c1[N+](=O)[O-]	1	1	1	1	0	-5	·	·
O=C(NC12CC3CC(CC(C3)C1)C2)c1cc(F)c(F)c(F)c1F	0	-7	44*	8	2	-1	-4	-3
Cc1ccc(NC(=O)CS(=O)CC(=O)NCCCc2ccccc2)cc1Cl (stereo not given)	3	-6	0	12	-4	2	·	·
O=S(=O)(NCCS(=O)(=O)N1CCN(c2ccccc2)CC1)c1ccccc1	-3	-6	4	-7	-1	-7	·	·
COc1ccc(/C(O)=C/c2nc3ccccc3n(-c3ccccc3)c2=O)cc1	31	-6	67*	9	-2	-2	66*	95*
N#CC(C#N)=C/C(C#N)=C(/N)N1CCN(c2ccc(Cl)cc2)CC1	14	1	56*	-5	1	-1	15	21
O=[N+]([O-])c1c(Nc2ccccn2)cc(Cl)c2nonc12	·	-3	128*	3	-3	2	135*	130*
CC(C)CN(C(=O)c1ccc(S(=O)(=O)N2CCCC2)cc1)C1CCS(=O)(=O)C1 (stereo not given)	-5	-1	-1	-1	-1	-1	·	·
Cc1ccc(NC(=O)c2cc(S(=O)(=O)N3CCOCC3)c(Br)s2)cc1	0	0	29*	-9	-7	-2	0	3
Cc1ccc(C)c(NC(=O)CCC(=O)N/N=C/c2ccc3c(c2)OCO3)c1	2	6	-3	-6	0	-5	·	·
Cc1cc(C)n(Cc2ccc(C(=O)N/N=C/c3ccc(-c4ccc([N+](=O)[O-])cc4)o3)o2)n1	·	4	76*	3	4	4	65*	25*
O=C(C1=NN(c2ccccc2)C2C(=O)N(c3cccc(Cl)c3)C(=O)C12)c1ccccc1 (stereo not given)	-31	-7	33*	3	-7	9	37*	51*
COC(=O)Nc1nc2c(C)cccc2s1	-4	-14	-1	-9	0	11	·	·
